Pin1 inh – qHTS Assay to Find Inhibitors of Pin1; Pin1 FP peptide displacement, HiFluor488, 10 min; Potency, µM (series often up to 115 µM), for the others: at the highest dose activity, negative = inhibition, most hits filed as inhibitors; hit rate 0.009% among 390,000; active = well fitted inhibition curve with a large enough effect in the polarisation, with a control signal flat, not every such curve was filed as active; inconclusive = small, poorly fitted or top-dose-only effect, or effect the other way, or a change in a side signal; inactive = no such curve, though single readings can be large or run the other way; the % refers to the polarisation; also: potency is read from the fitted curve at half-maximal effect; % is scaled to controls: 0 for no effect and ±100 for the full control effect
PGK inhibitor – qHTS Assay to Find Inhibitors of Phosphoglycerate Kinase | hit rate 0.043% among 380,000 | PGK/GAPDH coupled, Kinase-Glo luminescence, 60 min | Potency, µM (doses to about 57.5 µM), without a hit: at the top dose activity change, negative = inhibition, usual class: inhibitors; also: potency is read from the fitted curve at half-maximal effect; % is scaled to controls: 0 for no effect and ±100 for the full control effect; nearly all actives have a fitted effect of over 60% in size
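Luminescent ATP detection (Kinase-Glo Plus) follows a 60-minute room-temperature incubation, with wells lacking PGK as controls. Buffer: 100 mM TEA (pH 7.6), 5 mM MgCl2, 0.01% Tween-20. Coupling enzyme GAPDH (100 nM final) supplies unstable 1,3-BPG in-well.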
GLS inhibitor – qHTS for Inhibitors of Glutaminase (GLS). Glutaminase kidney isoform, mitochondrial (Homo sapiens), O94925. GLS enzymatic activity, qHTS titration. Potency, µM (series often up to 45.5 µM), for the others: at the highest dose activity change, negative = inhibition, actives largely listed as inhibitors. hit rate 0.21% among 410,000. AID 624170, 2012; also: potency is read from the fitted curve at half-maximal effect; % is scaled to controls: 0 for no effect and ±100 for the full control effect
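Glutamate formation by hKGA was monitored fluorometrically using coupled glutamate oxidase, HRP and Amplex Red. Substrate was added as 1 mM L-glutamine solution; incubation was 30 min at RT after an initial read.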
mIDH1 inhibitor – qHTS for Inhibitors of mutant isocitrate dehydrogenase 1 (IDH1): qHTS; hit rate 0.093% among 390,000; IDH1-R132H enzyme, NADPH consumption, diaphorase/resazurin fluorescence; AID 602179, 2012; Potency, µM (titrated, usually from 76.6 µM), inactives show at the highest dose activity change, negative = inhibition, most hits filed as inhibitors; Isocitrate dehydrogenase [NADP] cytoplasmic (Homo sapiens), O75874; also: potency is read from the fitted curve at half-maximal effect; % is scaled to controls: 0 for no effect and ±100 for the full control effect; nearly all actives have a fitted effect of over 65% in size
Target sequence (O75874 whole entry R132H, stated change not applied): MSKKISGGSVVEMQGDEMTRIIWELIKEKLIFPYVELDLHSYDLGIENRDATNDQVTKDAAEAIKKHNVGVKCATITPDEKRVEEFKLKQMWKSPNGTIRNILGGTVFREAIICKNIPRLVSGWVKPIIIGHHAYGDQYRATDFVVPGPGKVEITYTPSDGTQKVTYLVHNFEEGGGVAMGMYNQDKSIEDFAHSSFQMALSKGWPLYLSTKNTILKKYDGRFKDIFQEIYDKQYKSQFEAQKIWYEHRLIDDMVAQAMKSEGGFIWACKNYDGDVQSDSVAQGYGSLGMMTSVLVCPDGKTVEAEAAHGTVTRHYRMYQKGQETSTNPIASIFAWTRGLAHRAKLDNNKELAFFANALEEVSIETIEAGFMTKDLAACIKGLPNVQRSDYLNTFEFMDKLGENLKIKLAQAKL
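IDH1-R132H (0.5 ug/mL dispensed) in pH 7.5 Tris buffer was preincubated 30 min with compound, then given a substrate mix of 0.016 mM NADPH and 2 mM alpha-KG for 80 min at room temperature; remaining NADPH was read by diaphorase/resazurin fluorescence.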
IDH1 autofl – qHTS for Inhibitors of mutant isocitrate dehydrogenase 1 (IDH1): Cherrypicks Autofluorescence Interference; shares compounds with mIDH1 inhibitor; Resorufin detection reagent fluorescence interference, cell-free; inhibition of signal, % at 51.2 µM; 750 tested, under 10 active;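 also: 0% = wells with normal resorufin and full inhibition = wells lacking resorufin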
IDH1 WT – qHTS for Inhibitors of mutant isocitrate dehydrogenase 1 (IDH1): Cherrypicks in WT IDH1. Potency, µM (top dose mostly 115 µM), inactives show top-dose activity change, negative = inhibition, hits mostly inhibitors. AID 623995, 2012. WT IDH1 enzyme, NADPH diaphorase/resazurin fluorescence. shares compounds with mIDH1 inhibitor. hit rate 9% among 750;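 also: potency is read from the fitted curve at half-maximal effect; 0% = full WT IDH1 enzyme control and full inhibition = no enzyme wells; nearly all actives have a fitted effect of over 55% in size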
Target sequence (O75874 whole entry, looked up): as the sequence (O75874 whole entry R132H, stated change not applied) above, with H132R counted along it
IDH1 R132H conf – qHTS for Inhibitors of mutant isocitrate dehydrogenase 1 (IDH1): Confirmation of Cherrypicks; hit rate 83% among 750; shares compounds with mIDH1 inhibitor; Potency, µM (titrated, usually from 76.6 µM), inactives show at the highest dose activity change, negative = inhibition, most hits filed as inhibitors; IDH1 R132H enzyme, NADPH diaphorase/resazurin fluorescence; also: potency is read from the fitted curve at half-maximal effect; nearly all actives have a fitted effect of over 50% in size
Starred values were filed as active, the others as inactive. A selection: hits, their analogues and other compounds. The true share with any hit is near 0.33%. Unless noted, calls follow the shape of the dose curve; as a rule, active = well fitted curve in the direction sought with a large enough effect; inconclusive = small, poorly fitted or top-dose-only effect, or another doubt; inactive = no such curve, though single readings can be large; an effect the other way counts as inactive or inconclusive.

What do the screens show for `O=C(CN1C(=O)/C(=C/c2ccco2)SC1=S)Nc1ccc(O)c(C(=O)O)c1`?
PGK inhibitor: inconclusive; GLS inhibitor: -10%; mIDH1 inhibitor: 7%

What do the screens show for `CCN1C(=O)/C(=C\C=C\c2ccccc2[N+](=O)[O-])SC1=S`?
Pin1 inh: 1%; PGK inhibitor: -8%; GLS inhibitor: -1%; mIDH1 inhibitor: 6%

Results for CN(C)c1cccc(-c2ncnc(N3CCC(C(N)=O)CC3)n2)c1 ?
Pin1 inh: -23%

How did Clc1ccc(CN(CCCNc2ncnc(NCCCc3cnc[nH]3)n2)c2ccc(Br)cn2)cc1Cl do in these assays?
Pin1 inh: 4%

How did Cn1c(=O)c(NC2CCCCC2)c2c3c(cccc31)C(=O)c1ccccc1-2 do in these assays?
Pin1 inh: inconclusive; PGK inhibitor: -1%; GLS inhibitor: 2%; mIDH1 inhibitor: inconclusive; IDH1 autofl: 0; IDH1 WT: 12%; IDH1 R132H conf: 22µM*

What do the screens show for `CC(C)(C)c1cc(CP(=O)(c2ccccc2)c2ccccc2)cc(C(C)(C)C)c1O`?
Pin1 inh: inconclusive; PGK inhibitor: -10%; GLS inhibitor: -7%; mIDH1 inhibitor: inconclusive; IDH1 autofl: -1; IDH1 WT: -3%; IDH1 R132H conf: 28µM*

What do the screens show for `O=C(Oc1ccc(-c2cnc3ccccc3n2)cc1)c1cc([N+](=O)[O-])ccc1Cl`?
Pin1 inh: 0%; PGK inhibitor: inactive; GLS inhibitor: -3%; mIDH1 inhibitor: 0%

How did CCc1ccc(S(=O)(=O)/N=C2/C=C(Sc3ncn[nH]3)C(=O)c3ccccc32)cc1 do in these assays?
Pin1 inh: 43µM*; PGK inhibitor: inconclusive; GLS inhibitor: 8%; mIDH1 inhibitor: 20%

How did O=C1CC(c2ccccc2)CC2=C1C1(CCCCC1)N=C(Nc1nc3ccccc3o1)N2 (stereo not given) do in these assays?
Pin1 inh: -4%

What do the screens show for `Cc1ccc(NS(=O)(=O)c2cc3c(cc2C)OCC(=O)N3)cc1C`?
Pin1 inh: 0%

What do the screens show for `Cc1ccc(N2C(=O)CCSC23C(=O)N(Cc2ccccc2)c2ccccc23)cc1` (stereo not given)?
Pin1 inh: -4%; PGK inhibitor: inactive; GLS inhibitor: -2%; mIDH1 inhibitor: inconclusive; IDH1 autofl: -5; IDH1 WT: -17%; IDH1 R132H conf: 45µM*
